CYP2C9 activ: activators of human CYP2C9 | activation factor at 5 µM | 96,000 tested, 1.4% active | recombinant CYP2C9, luciferin-H conversion, luminescence; active compounds read high; factor 1 = untreated enzyme, 0 = blocked;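 active = activation factor of 2 or more for CYP2C9 at a 5 µM dose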;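 note: 0 = sulfaphenazole-blocked wells and 1 = vehicle-only wells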
Target sequence (P11712 whole entry, looked up): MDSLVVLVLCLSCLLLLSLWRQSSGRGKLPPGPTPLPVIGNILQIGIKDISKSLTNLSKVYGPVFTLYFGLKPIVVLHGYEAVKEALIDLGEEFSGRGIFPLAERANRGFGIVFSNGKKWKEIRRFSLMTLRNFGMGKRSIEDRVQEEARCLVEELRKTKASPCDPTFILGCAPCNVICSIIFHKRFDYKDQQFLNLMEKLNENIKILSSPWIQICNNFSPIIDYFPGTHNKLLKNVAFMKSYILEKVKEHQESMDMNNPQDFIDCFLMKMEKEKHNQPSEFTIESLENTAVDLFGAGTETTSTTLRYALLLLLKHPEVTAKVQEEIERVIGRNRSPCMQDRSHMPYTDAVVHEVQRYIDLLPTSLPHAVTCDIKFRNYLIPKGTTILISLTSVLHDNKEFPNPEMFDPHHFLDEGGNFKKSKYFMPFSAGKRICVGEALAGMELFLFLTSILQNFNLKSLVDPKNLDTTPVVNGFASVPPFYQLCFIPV
PLAP activator: activators of human placental alkaline phosphatase; activation fold at 20 µM; P05187; purified PLAP enzyme, luminescent substrate read-out; active compounds read high; 96,000 tested, 1.2% active; in the data active = activation fold above about 2
CYP2C9 inhib: human CYP2C9 inhibition | AID 777 | CYP2C9 Supersomes, luciferin-H conversion, luminescence | P11712 | 96,000 tested, 20% active | inhibition, % at 5 µM;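 active = blocking of liver enzyme CYP2C9 beyond about 50% at 5 µM, limit read from the data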
CYP2C19 inhib: blocks human cytochrome P450 2C19. P33261. CYP2C19 Supersomes, luciferin-H EGE luminescence, 30 min. inhibition, % at 5 µM. 96,000 tested, 21% active. AID 778;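 active = CYP2C19 inhibition above a set limit at 5 µM in the primary screen, cut at about 50% in these data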;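 note: plate controls were negative control wells for no effect and 2.5 mM tranylcypromine positive control for full effect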
CYP2C19 activ: activators of human cytochrome P450 2C19; P33261; recombinant CYP2C19, luciferin-H EGE luminescence; active compounds read high; 0 = fully inhibited enzyme, 1 = untreated enzyme; activation factor at 5 µM; 96,000 tested, under 10 active;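 active = activation factor of at least 2 at 5 µM in the primary screen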;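 note: 0 = wells with 2.5 mM tranylcypromine and 1 = vehicle-only wells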
* = called active by the depositor; / = no result given. Shown are actives, neighbours in structure and some others; about 31% of the full set was active somewhere.

SMILES	CYP2C9 activ	PLAP activator	CYP2C9 inhib	CYP2C19 inhib	CYP2C19 activ
O=C(c1sc2ccccc2c1Cl)N(Cc1cccs1)C1CCS(=O)(=O)C1 (stereo unspecified)	0.5	1.3	53*	45	0.5
CCc1[nH]nc2c1C1(C(=O)N(Cc3ccccc3)c3ccccc31)C(C#N)=C(N)O2 (stereo unspecified)	0.1	1.9	88*	85*	0.1
COc1ccc(/C=C2/C(=O)ON=C2c2ccccc2)cc1OC	1.1	0.9	-9	-6	1.1
COc1ccccc1-c1ccc(=O)n(CC(=O)NCc2ccc3c(c2)OCO3)n1	1.4	1.5	-38	56*	0.4
Cc1cccc(NC(=O)CCCN2C(=O)c3cccc4cccc(c34)C2=O)c1	1.5	1	-53	-7	1.1
O=C(Nc1cnn(Cc2c(Cl)cccc2Cl)c1)C(c1ccccc1)c1ccccc1	0.1	0.9	87*	15	0.8
CCCC(=O)N1CCN(c2ccc(NC(=S)NC(=O)CC)cc2)CC1	0.6	1	36	51*	0.5
CC(C)CNS(=O)(=O)c1ccc(CCC(=O)NCc2cccnc2)cc1	0.7	0.9	32	0	1
Cc1ccc(NC(=O)COc2ccc(/C=C3/SC(=Nc4ccccc4)N(Cc4cccnc4)C3=O)cc2)cc1	0.5	1.1	53*	3	1
O=C1c2ccccc2C(=O)N1CCc1nc(-c2ccccn2)no1	0.9	0.9	8	29	0.7
NC(=O)CSCc1c(Cl)cccc1Cl	1.2	0.8	-15	0	1
Cc1ccc(C)c(OCC(=O)Nn2c(C)nc3ccccc3c2=O)c1	0.2	1.1	78*	5	0.9
CC(=O)c1c(C)oc2ccc(O)c(CN3CCOCC3)c12	1	1.2	0	20	0.8
COc1ccc(OC)c(NC(=O)C2CCCC2)c1	1.1	1	-7	29	0.7
COC(=O)c1c(C(=O)OC)c(C)n(Cc2ccco2)c1C	1	1.1	0	41	0.6
COc1ccc(CC(=O)N2CCN(C(=O)Cc3ccc(OC)cc3)CC2)cc1	1	1.2	-4	7	0.9
O=C(CCCn1c(SCC(=O)c2ccc(O)c(O)c2)nc2ccccc2c1=O)NCC1CCCO1 (stereo unspecified)	0	0.3	96*	55*	0.5
CC1=C(C(=O)OCC(C)C)C(c2cc3c(cc2Br)OCO3)NC(=O)N1C (stereo unspecified)	0.3	1.5	72*	84*	0.2
COC(=O)[C@H](CCSC)NC(=O)Nc1ccc(OC)c(Cl)c1	1.2	0.8	-17	42	0.6
CCOc1ccc(NC(=O)CNc2ccc(C)cc2Cl)cc1	0.7	0.8	33	78*	0.2
Cc1ccc(NS(=O)(=O)c2cc(C(=O)N3CCOCC3)ccc2C)cc1C	0.9	1.2	8	26	0.7
O=C(O)C1CSCN1S(=O)(=O)c1cccc2nsnc12 (stereo unspecified)	1.3	0.9	-28	5	1
COc1ccc(OC)c(CN2CCN(C(=O)c3cccc4ccccc34)CC2)c1	1.4	1.8	-37	55*	0.4
COc1ccccc1-n1nnnc1SCc1cc2c(cc1Br)OCO2	0.4	1	55*	22	0.8
CCOC(=O)C1=C(C)NC2=C(C(=O)CCC2)C1c1cccnc1 (stereo unspecified)	0.7	0.9	32	35	0.7
SMILES	CYP2C9 activ	PLAP activator	CYP2C9 inhib	CYP2C19 inhib	CYP2C19 activ
COc1cccc(NC(=O)C2CCCN(S(=O)(=O)c3cccc4nsnc34)C2)c1 (stereo unspecified)	0.3	1	67*	50*	0.5
COc1ccc(N(CC(=O)NC2CCCC2)S(=O)(=O)c2c(C)[nH]c(=O)[nH]c2=O)cc1	0.6	1.3	43	5	0.9
Cc1cc(C(=O)NCCCn2ccnc2)sc1-c1ccccc1	0.1	1.1	89*	97*	0
CC(CN1CCOCC1)(NS(=O)(=O)c1ccccc1)c1ccccc1 (stereo unspecified)	0.4	1	60*	92*	0.1
CCOC(=O)c1nnn(-c2nonc2N)c1-c1ccccc1	0.8	1	18	72*	0.3
O=C(COc1ccc(S(=O)(=O)NC2CCCCC2)cc1Cl)NCC1CCCO1 (stereo unspecified)	0.1	1.7	90*	58*	0.4
COc1ccc(N(CC(O)CN2CCCCC2)S(=O)(=O)c2ccc(C)cc2)cc1 (stereo unspecified)	0.9	1.4	10	-5	1.1
CCOC(=O)C(Cc1ccc(NC(=O)/C(=C/c2ccc(OC(C)=O)cc2)NC(C)=O)cc1)N1C(=O)c2ccccc2C1=O (stereo unspecified)	0.4	1.4	60*	27	0.7
Cc1ccc(Cl)cc1N1CCN(C(=O)C2(S(=O)(=O)c3ccc(Cl)cc3)CC2)CC1	0.1	1.6	89*	84*	0.2
COc1ccc(-c2ccc(-c3nnc(-c4cc(OC)ccc4OC)o3)cc2)cc1	0.9	1.4	5	38	0.6
Cn1c(=O)c2c(SCc3cccnc3)nc(C3CC3)nc2n(C)c1=O	0.4	0.9	57*	88*	0.1
O=C(Nc1cc(Sc2nc3ccccc3s2)cc([N+](=O)[O-])c1)c1ccccc1F	0.3	1	71*	36	0.6
COCCNC(=O)c1cc(-c2cccnc2)nc2ccc(Br)cc12	0.8	1.1	21	4	1
O=C(Cn1c(O)c(/C=C2\C=Nc3ccc(Br)cc32)sc1=O)N1CCCC1	0.1	1.5	91*	70*	0.3
COc1ccc(C(=O)NCCC2=CCCCC2)cc1OC	1.1	1.5	-7	66*	0.3
CCCn1nnc(NCc2ccc(OCc3cccs3)c(OC)c2)n1	0.1	1.6	86*	48	0.5
CCCC1Cc2c(sc3nc(SC)nc(N)c23)CO1 (stereo unspecified)	0.9	0.9	11	38	0.6
COc1ccc(C2=CC(c3ccc(C)cc3)n3nnnc3N2)cc1 (stereo unspecified)	0.1	1.1	86*	75*	0.3
O=C(CCCn1c(SCC(=O)c2ccc(Cl)cc2)nc2ccccc2c1=O)NCc1ccco1	0.5	1	54*	19	0.8
CN(C(=O)COc1ccc(C(C)(C)C)cc1)C1CCS(=O)(=O)C1 (stereo unspecified)	1.1	1.3	-9	4	1
Cc1ccc(-n2ncc(-c3nnc(SCC(=O)NC4CCCC4)o3)c2N)cc1C	0.6	1	40	12	0.9
CCc1cccc(NC(=O)CCSCCC(=O)Nc2cccc(CC)c2)c1	0.4	1.1	62*	23	0.8
C=CCn1c(COc2cccc3ccc(C)nc23)nnc1SCC(=O)OC	1.9	1.5	-90	47	0.5
COc1ccc(CCN(Cc2nc(-c3ccccc3)no2)Cc2nc(-c3ccccc3)no2)cc1OC	0.1	0.9	86*	54*	0.5
CCn1c(C(=O)N2CCC(C(=O)NCc3cccs3)CC2)cc2sccc21	1.2	1.6	-21	25	0.8
COC(=O)c1ccccc1NC(=O)NCc1ccc2c(c1)OCO2	0.8	0.8	25	52*	0.5
O=C(CCCNS(=O)(=O)c1cccc2nsnc12)NCc1ccccc1	1	1	-2	9	0.9
Cc1nc2cc(-c3ccc(Cl)cc3)nn2c(C)c1CCC(=O)NCc1ccco1	0.8	1.4	20	79*	0.2
CCOCCCNC(=O)C(NC(=O)CC1NC(=O)NC1=O)c1ccc(Cl)cc1 (stereo unspecified)	1	1.1	-4	-13	1.1
COc1ccc(Cl)cc1C(=O)NNC(=O)c1cccnc1	1.4	1	-38	-3	1

Screening data as filed in PubChem.
